Pf Dd2 inh: inhibitors of Plasmodium falciparum Dd2 growth | Potency, µM (doses to about 28.9 µM), for the others: top-dose activity, negative = inhibition, actives largely listed as inhibitors | P. falciparum Dd2 growth, SYBR Green, 72 h | AID 1347417 | 4.3% of 120,000 active; active = well fitted inhibition curve with a large enough effect;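 note: plate controls were DMSO vehicle for no effect and reference drug for full effect; nearly all actives have a fitted effect of over 65% in size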
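Readout: SYBR Green fluorescence, 485 nm excitation, 535 nm emission, after ~16 h lysis at 37C. Before that, Dd2-infected red cells (2.5% hematocrit) grew 72 h with compound, 29 uM top final concentration.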
Starred values were filed as active, the others as inactive; i = inactive; [ ] = remark or other dose. This is one part of a sample in which hits are shown more often than they occur. Potency is the fitted concentration of half-maximal effect.

SMILES	Pf Dd2 inh
COCCNC(=O)CSc1c2c(nc3cc(Cl)ccc13)CCCC2	-23%
Cc1cnc(CCNC(=O)Nc2ccc3c(c2)OCCO3)n1C1CCC1	5µM*
CCNC(=O)[C@@H]1C[C@H](n2cc(CN(C)C(=O)Nc3ccc(C)cc3)nn2)CN1	2%
CC(=O)NC1(C)CCN(Cc2cnc(-c3cccc(N4CCOCC4)c3)s2)CC1	0%[44.1 µM]
Cc1nc(-c2c3n(c(=O)n(Cc4cccc(F)c4)c2=O)CCCCC3)no1	i
COc1ccc(-c2cc3c(=O)n(CCNC(=O)c4cc(Cl)ccc4F)ccn3n2)cc1	i
CCOC(=O)C1=C(C)N=C2SC=C(CC(=O)N3CCOCC3)N2C1c1cccc(OC)c1OC (stereo not drawn)	i
CC(C)=CC(=O)N1C[C@@H](NC(=O)NC2CCCCC2)C[C@H]1C(=O)N[C@H](Cc1c[nH]c2ccccc12)C(N)=O	-27%
COc1ccc(OC)c(S(=O)(=O)N2C[C@@H](F)C[C@H]2C(=O)N2CCc3ccccc3C2)c1	-17%
Cc1ccc(C(=O)Nc2nc3ccc(S(=O)(=O)N4CCCC4)cc3s2)cc1	5%
Cc1[nH]cnc1CN1CCN(C2CCCC2)CC(C(=O)O)C1 (stereo not drawn)	-8%
CCn1cnnc1-c1nn(C)c2c1CN(C(=O)c1cc(F)ccc1F)CC2	-15%
Cc1ccc(COC(=O)c2[nH]c3c(c2C)C(=O)CC(c2ccc(Cl)cc2)C3)cc1 (stereo not drawn)	-6%
O=C1CCN(C(=O)C2CCN(C(=O)Cc3c[nH]c4ccccc34)CC2)CCCCCCN1	i
CC1CCC2(CC1)OCC(C(=O)N1CCOCC1)N2C(=O)c1ccc(Cl)c(Cl)c1 (stereo not drawn)	-28%
O=C(C1CC(=O)N(c2n[nH]c3ccccc23)C1)N1CCc2ccccc2C1 (stereo not drawn)	i
O=C(CN1C(=O)NC(c2ccccc2Cl)C2=C1COC2=O)Nc1ccc(Cl)cc1 (stereo not drawn)	i
C[C@@H]1C(=O)O[C@H]2[C@H]1CC[C@@]1(C)Cc3sc(NC(=O)CC(C)(C)C)nc3[C@@H](C)[C@H]21	-10%[44.1 µM]
CCc1ccc(C(=O)c2cn(CC(=O)Nc3cc(OC)cc(OC)c3)c3ccc(CC)cc3c2=O)cc1	22%
Cc1ccc(-n2nc3c(N4CCC(C(=O)NC(C)C)CC4)nnc(C)c3c2C)cc1	55%[5.79 µM]
CCOC(=O)c1ccc(NC(=O)Cn2ccn3nc4c(c3c2=O)CCCCC4)cc1	-4%
N#Cc1cccc(NC(=O)NC[C@H]2C[C@@H]3CCN2C[C@@H]3CN2CCN(c3ccccn3)CC2)c1	i
Cc1cn2cc(C(=O)N(C)CCC(O)c3ccccc3)ccc2n1 (stereo not drawn)	2%
Cc1nc(-c2ccccc2OC2CN(C(=O)c3cc(F)ccc3F)C2)no1	-25%
Cc1ccc(-c2cc(C(=O)N3CCN(S(=O)(=O)c4ccc(Br)s4)CC3)[nH]n2)cc1C	3%
SMILES	Pf Dd2 inh
CCc1cn(C[C@H](NC2CCCCC2)C(=O)O)c(=O)[nH]c1=O	-3%[44.1 µM]
CCN1C(=O)CCN(C(C)=O)CC12CCOCC2	11%
Cc1c(C(=O)NC2CC(c3nnc(CO)n3C3CC3)C2)n(C)c2c(C)cccc12 (stereo not drawn)	i
COc1ccc(CN2CCCC3(CN[S+](=O)([O-])c4ccccc4N3)C2)cc1 (stereo not drawn)	i
CCC(CC)c1cc([C@H]2CN3CC[C@H]2C[C@@H]3COC(=O)Nc2ccccc2)nc(-c2ccncc2)n1	-13%
COc1ccc(CN2CCCCCNC(=O)[C@@H]3CCC[C@@H]32)cc1Cn1ccnc1	8.9µM*
CCOC(=O)C[C@@H]1C[C@@H](C(C)C)[C@H](CNC(=O)C2CC2)C=C1C	-16%[44.1 µM]
COc1ccc(OC)c(NC(=O)CSc2c3c(nc4cc(Cl)ccc24)CCCC3)c1	8.9µM*
COCCN1CCC2(C1)CN(C)c1ccc(C(=O)NCc3ccccc3)cc12 (stereo not drawn)	-7%[44.1 µM]
CCOC(=O)c1oc2ccc(S(=O)(=O)n3nc(-c4cc(OCC)c(OCC)c(OCC)c4)cc3N)cc2c1C	10µM*
Cc1noc(C)c1-c1cc2cc(C(C)C)oc2c(-c2cccc(CO)c2)n1	-6%[44.1 µM]
Fc1ccc(CN2CCC(Cc3nc(-c4cccnc4)n[nH]3)C2)c(F)c1 (stereo not drawn)	i
CCN(C1CCOCC1)C1CN(C(=O)c2cccn2C)C1	0%
COC[C@H]1CCCN1[C@@H]1[C@H](O)[C@H](CO)O[C@@H]1CNC(=O)Nc1ccccc1	2%[44.1 µM]
COc1ccc(-c2noc([C@@H]3Cc4nc[nH]c4CN3Cc3cccs3)n2)cc1	i
COc1ccc(OC)c(S(=O)(=O)NC[C@H]2C[C@@H]3CCN2C[C@@H]3c2cc(-c3ccc4ccccc4c3)nn2C)c1	i
CN(Cc1cn(-c2ccccc2)nn1)Cc1noc2c1CCCC2	3%
Cc1ccccc1-c1nnc(CN2CCN(c3cc(Cl)ccc3C)CC2)o1	-10%
COc1ccc(-c2nc3c(c(=O)[nH]2)CCN(C(=O)c2nccc4ccccc24)C3)cc1	5µM*
O=C(CCC[C@H]1NC[C@@H]2C[C@H]1CN(Cc1ccccc1)C2)NCc1ccccn1	-8%
CCOC(=O)c1ccc(NC(=O)Nc2cc3c(cc2N2CCCC2)n(C)c(=O)n3C)cc1	i
O=C(Nc1ccc(Cl)cc1)N1CCC2(CC1)CCN(Cc1cccs1)c1ccccc1O2	1.4µM*
Cc1nn2c(c1-c1ccccc1N1CCCC1)N(C(=O)c1cccc(N(C)C)c1)CCC2	-53%[44.1 µM]
c1ccc(N2CCN(Cc3cc(CC4(NCc5cnc6ccccc6c5)COC4)no3)CC2)cc1	i
CCCNC(=O)NC[C@@H]1C=C(C)[C@H](Cc2nc3ccc(OC)cc3[nH]2)C[C@H]1C(C)C	10µM*
SMILES	Pf Dd2 inh
COc1cccc(CN2CCC3(C2)NC(=O)c2ccccc2O3)c1 (stereo not drawn)	13µM*
O=C(NC1CC1)c1ccccc1OC1CN(Cc2ccc(F)cc2Cl)C1	-11%
CCN1CCN(c2cc(C)c3cc(NC(=O)/C=C/c4cccc(Cl)c4)ccc3n2)CC1	3.2µM*
CCc1cccc(C)c1Nc1c(-c2ccc(N(C)C)cc2)nc2cnccn12	-22%
Cc1cc(C)n(CCC(=O)N2C[C@@H](CO)[C@H](c3ccccn3)C2)n1	-2%
COc1cc(CN2CCC3(CCNCC3)C2)cc(OC)c1OC	-4%
COc1ccc(-c2cc(CNC(=O)c3cn(CCN)nn3)no2)cc1	-21%
CC(=O)c1cccc(NC(=O)O[C@@H]2CO[C@H]3[C@@H]2OC[C@@H]3NC(=S)Nc2cccc3ccccc23)c1	-16%
COc1cc(CN2CCN(Cc3ccc(-n4cccn4)cc3C)CC2CCO)cc(OC)c1 (stereo not drawn)	-11%
NCc1ccccc1Oc1ccc(F)c(Cl)c1	11µM*
COc1ccc(CCC(=O)N[C@@H]2CN(S(C)(=O)=O)C[C@H]2CN(C)C)cc1	20%
Cn1nc(-c2nncn2Cc2ccccc2)c2c1CCN(C(=O)c1ccncc1)C2	-22%
Cc1ccc(-n2cccc2CC(=O)NC2CCCCC2)cc1	i
CC(=O)Nc1cccc(-c2cnc3n[nH]c(-c4sccc4C)c3n2)c1	i
CCOc1ccc2c(n1)CCN(C(=O)C1(c3ccccc3)CC1)C2	10µM*
O=C1NCCCCCCN(S(=O)(=O)c2cccs2)[C@H]2CCC[C@@H]12	-17%
COc1ccc(-c2nc3c(c(=O)[nH]2)CCN(C(=O)Nc2ccc4c(c2)CCC4)C3)cc1	i
